The results in this text go back to PubChem BioAssay (NCATS).

Results filed as inconclusive are left out. Values without a mark were called inactive. Active and inactive are the calls of the source. The call rests on the fitted dose curve; in most records, active means well fitted inhibition curve with a large enough effect; inconclusive means small, poorly fitted or top-dose-only effect; inactive means no such curve, though single readings can be large or run the other way.
On the % scale 0 is the no-effect control and ±100 the full control effect; potency means the concentration at half of the fitted maximal effect.

Chromobox protein homolog 1 (Homo sapiens), sequence (P83916 whole entry, looked up): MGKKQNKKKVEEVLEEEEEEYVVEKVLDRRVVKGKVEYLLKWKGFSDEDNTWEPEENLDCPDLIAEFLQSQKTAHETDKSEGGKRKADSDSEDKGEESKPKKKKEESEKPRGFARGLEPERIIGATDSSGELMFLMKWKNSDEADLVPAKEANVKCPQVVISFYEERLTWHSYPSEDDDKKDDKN

This test addresses Chromobox protein homolog 1 (Homo sapiens) (UniProt P83916). The experiment in a line: qHTS Validation Assay for Inhibitors of HP1-beta Chromodomain Interactions with Methylated Histone Tails (AID 488953). Further: nearly all actives have a fitted effect of over 50% in size. To be noted: HP1-beta chromodomain / methylated histone peptide binding assay; series mostly up to 114 µM; activity change, negative = inhibition: at the top concentration. From the text:
As our understanding of epigenetics expands, it is becoming clear that players in this field are potential targets for drug development. This area of epigenetic therapy has established applications for the treatment of cancer and neurological diseases. We have been involved in this field for a number of years and have performed high-throughput screens to identify the first small molecule inhibitors of protein methyltransferases. These methyltransferases target multiple substrates, and thus regulate many arms of an epigenetic pathway. The methylation of different substrates often generates docking sites for effector proteins that harbor binding domains (chromo, tudor, PHD, MBT and ANK repeats).
It has been proposed that the binding sites generated for different proteins by these post-translational modifcations mediate downstream effects on chromatin. Consistent with this theory, di- and tri-methylation of histone H3K9 facilitates the binding of heterochromatin protein HP1. The HP1 protein harbors a chromodomain that is responsible for the methyl-dependent interaction between HP1 and lysine 9 of histone H3. HP1 was first described in flies as a heterochromatin associated protein that can regulate gene silencing. It harbors a chromodomain that binds H3K9me3. In addition, it harbors a chromoshadow domain that interacts with a large number of proteins that are involved in heterochromatin formation and gene repression. There are three highly related HP1 isoforms. All three variants are associated with pericentric heterochromatin and it is not clear whether they have specific or redundant functions. MPP8 is also involved in the repression of gene in euchromatic regions (unpublished data) and like HP1 its chromodomain binds H3K9me3. MPP8 harbors an ankyrin repeat region that is likely involved in binding and recruiting interacting proteins with transcriptional repressive function, much like the chromoshadow domain of HP1 does.
We hypothesize that by inhibiting specific protein-protein interactions we will be able to develop compounds that block a single arm of an epigenetic pathway. The specificity attained by blocking a single protein-protein interaction will be far greater than that attained by blocking the enzyme that regulates one of many interactions.
Low-affinity protein-protein interactions (Kd in the single- to double-digit micromolar range) such as those discussed here have been very difficult to assay by traditional techniques such as fluorescence polarization or fluorescence resonance energy transfer. We have developed a sensitive chemiluminescence-based assay (Quinn, et al. 2009), which serves as the starting point for this project.
The following is a validation assay to identify lead compounds that can block methyl-dependent protein-protein interactions (specifically HP1-beta), which can be used as probes to analyze these methyl-driven interactions and perhaps even developed into targeted epigenetic therapies.
Assay Provider: Mark T. Bedford, MD Anderson
Screening Center PI: Austin, C.P.
Screening Center: NIH Chemical Genomics Center [NCGC]
To each well, 2 uL of HP1-beta protein (final 50 nM) and 1 uL biotinylated histone peptide trimethylated at Lys9 [b-H3(1-18)K9me3] (final 50 nM) was added in 1x PBS buffer, pH 7.4, containing 0.01% Tween-20 using a nanoliter dispenser. Formation of a protein-peptide complex proceeded at room temperature for 30 min. A Kalypsys pin-tool was employed to transfer 23 nL of library compound solution in DMSO to each well. Aurintricarboxylic acid (ATA) was used as an intraplate control with a 12-point titration in duplicate. Following a 30 min incubation of the protein-peptide complex with compounds at room temperature, a mixture of 40 ug/mL each streptavidin-coated donor and nickel chelate acceptor AlphaScreen beads (final 10 ug/mL) was added in a 1 uL dispense for a final volume of 4 uL. Plates were incubated protected from the light for 30 min at room temperature. […]
In the case of `N#C/C(=C\c1ccc(O)c(O)c1)C(=O)Nc1ccccc1`, the Potency was 12.6 µM (active).
Consider `CC[N+](CC)(CC)CC`, for which the “activity change, negative = inhibition” value is -6.39%.
Turning to `O=C1c2ccccc2C(=O)c2c(NCCc3ccc(O)cc3)ccc(NCCc3ccc(O)cc3)c21`, the Potency was 1.78 µM (active).
Take `CCc1ccc(/C=C2/SC(=S)NC2=O)cc1`: the Potency was 12.6 µM (active).
`C1CCC(N=C(NC23CC4CC(CC(C4)C2)C3)N2CCOCC2)CC1`: the “activity change, negative = inhibition” value was -8.33%.
`N.N.O=C(O)C1(C(=O)O)CCC1.[Pt+2]`: the Potency was 20 µM (active).
Still for that read-out and setting: the value for `O=Nc1c(-c2c(O)[nH]c3ccccc23)[nH]c2ccccc12` was 3.98 µM (active); that for `Nc1c(S(=O)(=O)O)cc(Nc2ccc(Nc3nc(Cl)nc(Nc4ccc(S(=O)(=O)O)cc4)n3)c(S(=O)(=O)O)c2)c2c1C(=O)c1ccccc1C2=O` was 1.26 µM (active).
Turning to `Cc1cccc(/C=C/c2ccccc2)n1`, the “activity change, negative = inhibition” value is 32.7%.
As for `CN1C2CCCC1CC(NC(=O)c1nn(C)c3ccccc13)C2` (stereo unspecified), the “activity change, negative = inhibition” value is -6.66%.
For `Oc1cc2c(c(Cl)c1O)CCNCC2c1ccccc1` (stereo unspecified), the “activity change, negative = inhibition” value is -4.72%.
